Source: PubChem BioAssay
Sampled rows, rich in hits. Any-hit rate of the full collection: about 2.4%.
Pol kappa inh: inhibitors of human DNA polymerase kappa | Potency, µM (top dose mostly 107 µM), for inactives: at the top dose activity, negative = inhibition, hits mostly inhibitors | Q9UBT6 | 0.53% of 400,000 active | purified Pol kappa, fluorescent DNA synthesis assay, 10 min; also: % is scaled to controls: 0 for no effect and ±100 for the full control effect
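First, compounds were pin-transferred onto 10 nM Pol kappa. After 15 min at room temperature, substrate was added to 50 nM final. Fluorescence was then measured kinetically at 0 and 10 min.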
WRN inhibitor: inhibitors of human WRN helicase; WRN helicase unwinding, fluorescent forked duplex, kinetic; 0.46% of 360,000 active; Potency, µM (doses to about 114 µM), without a hit: top-dose activity change, negative = inhibition, actives largely listed as inhibitors; also: % is scaled to controls: 0 for no effect and ±100 for the full control effect; nearly all actives have a fitted effect of over 55% in size
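Kinetic fluorescence helicase assay: unwinding of a quenched forked DNA duplex (100 nM final) with 2 mM ATP final raises red fluorescence (525/598 nm). Compounds sat 15 min at room temperature with 20 nM WRN beforehand.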
POLB inh: blocks human DNA polymerase beta activity; P06746; Pol beta primer extension/strand displacement, fluorescence kinetic; Potency, µM (top dose mostly 114 µM), for inactives: top-dose activity change, negative = inhibition, hits mostly inhibitors; 1.3% of 340,000 active; also: % is scaled to controls: 0 for no effect and ±100 for the full control effect
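Values derive from four-parameter Hill fits of normalized kinetic data: reads at 0 and 10 min following addition of 50 nM substrate to 10 nM Pol beta preincubated 15 min with compound.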
Pol iota inh: inhibitors of human DNA polymerase iota; Q9UNA4; Pol iota fluorescent replication assay, 10 min; Potency, µM (series often up to 115 µM), inactives show top-dose activity, negative = inhibition, usual class: inhibitors; 1% of 390,000 active
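Pol iota at 10 nM preincubated 15 min with compounds at room temperature; reaction started with fluorescent substrate, 50 nM final. Fluorescence read kinetically at 0 and 10 min; buffer-only wells as negative control.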
FEN1 inhibitor: human FEN1 inhibition; Potency, µM (top dose mostly 114 µM), for the others: at the top dose activity change, negative = inhibition, actives largely listed as inhibitors; 0.35% of 390,000 active; Recombinant FEN1 flap cleavage, fluorescence, 15 min; also: % is scaled to controls: 0 for no effect and ±100 for the full control effect; nearly all actives have a fitted effect of over 65% in size
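In this screen, 50 nM flap DNA substrate was added to 10 nM FEN1 pretreated with compound for 15 min at room temperature; cleavage was followed with reads at 0 and 15 min, and Hill fitting gave concentration–response parameters.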
Pol eta inh: inhibitors of human DNA polymerase eta. Potency, µM (series often up to 114 µM), inactives show top-dose activity change, negative = inhibition, actives largely listed as inhibitors. recombinant Pol eta, fluorescent DNA replication assay. Q9Y253. AID 588591. 1.2% of 390,000 active; also: % is scaled to controls: 0 for no effect and ±100 for the full control effect
Target sequence (Q9Y253 whole entry, looked up): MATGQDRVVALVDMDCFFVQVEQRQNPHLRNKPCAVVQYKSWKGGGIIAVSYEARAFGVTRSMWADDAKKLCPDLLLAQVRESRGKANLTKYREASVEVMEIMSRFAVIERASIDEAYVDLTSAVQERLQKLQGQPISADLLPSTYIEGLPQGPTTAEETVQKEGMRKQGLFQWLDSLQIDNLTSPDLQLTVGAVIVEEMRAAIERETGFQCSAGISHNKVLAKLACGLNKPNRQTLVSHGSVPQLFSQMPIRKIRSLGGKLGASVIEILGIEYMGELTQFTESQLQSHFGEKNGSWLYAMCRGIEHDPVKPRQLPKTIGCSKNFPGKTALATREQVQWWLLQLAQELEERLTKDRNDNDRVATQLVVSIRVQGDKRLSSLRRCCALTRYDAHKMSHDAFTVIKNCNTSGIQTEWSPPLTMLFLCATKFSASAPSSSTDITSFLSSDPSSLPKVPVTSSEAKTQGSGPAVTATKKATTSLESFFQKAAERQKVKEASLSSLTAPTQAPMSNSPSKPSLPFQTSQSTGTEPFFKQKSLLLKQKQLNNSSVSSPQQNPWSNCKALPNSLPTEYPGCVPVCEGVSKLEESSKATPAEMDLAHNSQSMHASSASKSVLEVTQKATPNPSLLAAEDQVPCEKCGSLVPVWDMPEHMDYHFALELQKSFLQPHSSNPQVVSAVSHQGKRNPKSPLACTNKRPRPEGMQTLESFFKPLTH
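Pol eta at 10 nM preincubated with compounds 15 min at room temperature; reaction started with fluorescent substrate (50 nM final) and read kinetically at 0 and 10 min.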
An asterisk follows results filed as active; ? = inconclusive; . = no result shown; [ ] = another dose, or the depositor's remark. Calls follow the shape of the dose curve; as a rule, active = well fitted curve in the direction sought with a large enough effect; inconclusive = small, poorly fitted or top-dose-only effect, or another doubt; inactive = no such curve, though single readings can be large; an effect the other way counts as inactive or inconclusive. Potency is read from the fitted curve at half-maximal effect.

SMILES | Pol kappa inh | WRN inhibitor | POLB inh | Pol iota inh | FEN1 inhibitor | Pol eta inh
COc1ccccc1OCC(=O)Nc1cc(NC(=O)COc2ccccc2OC)cc(C(=O)O)c1 | -11% | -23% | -3% | 197% | 1% | -7%
CCN(CC)S(=O)(=O)c1ccc(OC)c(NC(=O)/C=C/c2ccco2)c1 | -9% | -8% | -21% | ? | -18% | 79µM*
O=C(CCn1c(=O)c2sccc2n(Cc2ccccc2F)c1=O)NCc1ccc2c(c1)OCO2 | -17% | . | 0% | 2% | 3% | -17%
CCN(c1cc(C)cc(C)c1)S(=O)(=O)c1nnc(NC(=O)c2ccco2)s1 | -10% | -2% | -4% | -5% | 15% | -3%
COc1ccc(C(=O)N2CCC(c3c[nH]c4ccccc34)(c3c[nH]c4ccccc34)CC2)cc1 | -6% | . | 0% | 28% | 11% | -24%
COc1ccc(NC(=O)CSc2nc3n[nH]c(C)c3c(=N)n2-c2ccc(Cl)c(C)c2)cc1OC | 7% | -5% | 3.5µM* | 35% | -9% | 50µM*
O=C(COC(=O)c1cc(-c2cccc3ccccc23)nc2ccccc12)NC1CCS(=O)(=O)C1 (stereo unspecified) | -11% | 79µM* | 50µM* | ? | ? | -25%
COc1ccc(CCC(=O)NCc2ccco2)cc1 | ? | ? | 40µM* | -53% | 20% | 20µM*
COC(=O)CCC(=O)OC1(C)C(=O)C2=CN(C3CC3)C(c3ccc(OC)cc3)=CC2=C(Br)C1=O (stereo unspecified) | -24% | -8% | . | ? | -2% | 79µM*
Cc1cc(C)c2nc(-c3ccccn3)cc(C(=O)Nc3ccc(S(=O)(=O)Nc4cc(C)on4)cc3)c2c1 | ? | 56µM* | 50µM* | ? | ? | 28µM*
CCN(CC)c1ccc(/C=C/c2nccc3ccccc23)cc1 | -10% | . | . | -22% | ? | .
CC[N+](C)(C)c1ccc(/C=C/c2ccc3ccccc3n2)cc1 | -24% | . | . | -18% | 45µM* | .
Cc1ccc(OCC(=O)Nc2cc(NC(=O)COc3ccc(C)c(C)c3)cc(C(=O)O)c2)cc1C | -20% | -11% | 50µM* | -15% | ? | ?
COc1ccc(Nc2cc(C)nc3ccc(OC)cc23)cc1 | -22% | -27% | 22µM* | ? | ? | -12%
O=C(COC(=O)c1cc(-c2ccccc2Cl)nc2ccccc12)Nc1ncc(C(F)(F)F)cc1Cl | ? | -8% | 32µM* | ? | -10% | ?
O=S(=O)(Nc1nccs1)c1ccc(NS(=O)(=O)c2c(F)cc(F)c(Cl)c2F)cc1 | -12% | -27% | . | ? | -11% | 50µM*
CCOc1ccc(N=C2NC(=O)S/C2=C\c2ccc(OC)cc2)cc1 | -8% | -16%[57.1 µM] | 10µM* | ? | -16% | -10%
Clc1ccc(/C=C/c2ccc3ccccc3n2)cc1Cl | -5% | . | . | -3% | ? | .
COC(=O)c1cc2occc2n1Cc1nc(-c2cccc(Br)c2)oc1C | 1% | . | 2% | 20% | -4% | -11%
Oc1ccccc1/C=N/n1c(-c2ccccc2)n[nH]c1=S | -13% | -7% | -3% | 149% | 6% | -16%
COc1ccc(-c2cc(C(=O)OCC(=O)N3CCOCC3)c3ccccc3n2)cc1 | -12% | 9% | . | 17% | -29% | -8%
COc1cccc(-c2noc(COc3ccccc3Cl)n2)c1 | -2% | . | 4% | 13% | -6% | -24%
CC1CCCN(CCCNC(=O)c2cc3c(Cl)nc4ccccc4c3s2)C1 (stereo unspecified) | 14% | 49% | 2% | -7% | 50µM* | -15%
CCc1cccc(NC(=O)CCc2nc3cccnc3n2Cc2ccc(OC)cc2)c1 | -12% | . | 3% | 5% | 2% | -5%
N#C/C(=C\c1ccc(O)c(O)c1)C(=O)N1CCCC1 | -14% | 2%[11.6 µM] | -19% | ? | -6% | ?
Nc1[nH]c(N=NC(=O)c2ccc(Cl)cc2)c2ccccc12 | 1% | -31%[57.1 µM] | 79µM* | 19% | 4% | 0%
COC(=O)/C=C1/SC(=NC(=O)c2cccc([N+](=O)[O-])c2)NC1=O | 4% | 0% | -19% | 7% | 3% | -16%
CCOc1ccc(Br)cc1/C=N/O | -13% | -15% | 26% | -2% | -11% | 2%
